Measured values: the supplement of paper PMC11732987, “Enantioselective OTUD7B fragment discovery through chemoproteomics screening and high-throughput optimisation” (Communications Chemistry, 2025)

Key:
Test in all cases: log2 ratio of Biotin-Ahx-Ub-VS probe labelling (fragment/DMSO); higher = less target engagement (more negative = stronger competition), active = hit call of the paper (q ≤ 0.05, log2 ratio ≤ -1)
Conditions in all cases: compound concentration: 200 uM; treatment time: 3 h
USP19 = biological target: T1, USP19 (UniProt O94966)
T1 sequence (whole entry): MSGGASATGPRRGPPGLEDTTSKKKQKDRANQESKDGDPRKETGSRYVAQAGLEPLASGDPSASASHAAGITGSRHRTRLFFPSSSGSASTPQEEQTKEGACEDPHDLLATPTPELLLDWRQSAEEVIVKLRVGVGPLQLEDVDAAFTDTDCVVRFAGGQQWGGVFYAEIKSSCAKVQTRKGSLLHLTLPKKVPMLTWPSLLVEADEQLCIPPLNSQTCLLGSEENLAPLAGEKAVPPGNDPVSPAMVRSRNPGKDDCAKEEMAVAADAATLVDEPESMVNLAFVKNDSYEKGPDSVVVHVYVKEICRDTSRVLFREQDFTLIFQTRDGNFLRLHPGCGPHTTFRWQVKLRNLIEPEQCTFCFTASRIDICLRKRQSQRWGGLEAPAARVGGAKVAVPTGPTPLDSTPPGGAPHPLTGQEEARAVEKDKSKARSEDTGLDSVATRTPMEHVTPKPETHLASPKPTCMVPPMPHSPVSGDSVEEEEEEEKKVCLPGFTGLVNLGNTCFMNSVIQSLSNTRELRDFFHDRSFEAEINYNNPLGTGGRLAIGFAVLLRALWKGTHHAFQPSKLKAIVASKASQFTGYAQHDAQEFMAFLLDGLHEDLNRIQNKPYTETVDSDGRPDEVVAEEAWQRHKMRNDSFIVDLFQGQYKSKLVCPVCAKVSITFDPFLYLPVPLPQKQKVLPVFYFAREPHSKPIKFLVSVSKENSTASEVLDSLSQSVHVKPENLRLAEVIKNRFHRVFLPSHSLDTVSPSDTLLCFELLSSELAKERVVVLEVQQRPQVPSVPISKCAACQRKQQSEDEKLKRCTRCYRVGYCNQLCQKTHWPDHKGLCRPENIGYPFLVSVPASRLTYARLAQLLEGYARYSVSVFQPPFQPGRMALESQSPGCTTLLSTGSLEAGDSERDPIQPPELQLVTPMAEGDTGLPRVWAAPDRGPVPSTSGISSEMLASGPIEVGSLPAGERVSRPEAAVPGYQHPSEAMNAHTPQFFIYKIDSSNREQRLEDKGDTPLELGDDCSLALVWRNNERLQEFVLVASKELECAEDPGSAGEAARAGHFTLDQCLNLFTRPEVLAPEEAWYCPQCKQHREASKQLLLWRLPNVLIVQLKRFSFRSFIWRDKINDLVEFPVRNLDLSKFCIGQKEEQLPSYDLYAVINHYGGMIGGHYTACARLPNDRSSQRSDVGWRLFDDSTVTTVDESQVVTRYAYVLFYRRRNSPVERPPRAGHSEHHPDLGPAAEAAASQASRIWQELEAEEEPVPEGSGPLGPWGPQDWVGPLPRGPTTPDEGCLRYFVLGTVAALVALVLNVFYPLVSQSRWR
Outline: (§1)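 HEK293T lysate (495 µg per sample, in Tris/CHAPS/IGEPAL buffer with protease inhibitors) was exposed in triplicate for 3 h to fragment at 200 µM or to vehicle, then to Biotin-Ahx-Ub-VS at 0.5 µM final for 1 h. Labelled DUBs were enriched on NeutrAvidin, digested with LysC and trypsin, and analysed by diaPASEF LC-MS/MS. Spectronaut label-free quantities were normalised to the global median, and values are average log2 ratios of fragment over vehicle from an unpaired t-test. Only proteins with ≥2 unique peptides were used.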

USP22 = biological target: T2, USP22 (UniProt Q9UPT9)
T2 sequence (whole entry): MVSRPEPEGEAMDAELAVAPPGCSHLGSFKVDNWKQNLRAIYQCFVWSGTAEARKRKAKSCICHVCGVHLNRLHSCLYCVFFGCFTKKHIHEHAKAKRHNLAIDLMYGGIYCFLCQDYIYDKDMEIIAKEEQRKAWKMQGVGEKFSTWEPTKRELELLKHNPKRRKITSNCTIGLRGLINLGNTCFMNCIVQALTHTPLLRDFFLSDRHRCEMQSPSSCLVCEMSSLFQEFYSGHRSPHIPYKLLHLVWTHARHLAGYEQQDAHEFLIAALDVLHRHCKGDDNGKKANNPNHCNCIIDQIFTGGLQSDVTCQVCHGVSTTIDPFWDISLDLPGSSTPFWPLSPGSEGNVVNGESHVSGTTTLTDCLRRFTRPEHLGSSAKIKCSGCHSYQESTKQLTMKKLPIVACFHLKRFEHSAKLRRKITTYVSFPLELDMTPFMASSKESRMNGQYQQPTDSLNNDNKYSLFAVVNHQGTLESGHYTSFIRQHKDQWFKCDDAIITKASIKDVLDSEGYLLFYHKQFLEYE
Outline: as §1

USP24 = USP24 (UniProt Q9UPU5)
USP24, sequence (Q9UPU5 whole entry): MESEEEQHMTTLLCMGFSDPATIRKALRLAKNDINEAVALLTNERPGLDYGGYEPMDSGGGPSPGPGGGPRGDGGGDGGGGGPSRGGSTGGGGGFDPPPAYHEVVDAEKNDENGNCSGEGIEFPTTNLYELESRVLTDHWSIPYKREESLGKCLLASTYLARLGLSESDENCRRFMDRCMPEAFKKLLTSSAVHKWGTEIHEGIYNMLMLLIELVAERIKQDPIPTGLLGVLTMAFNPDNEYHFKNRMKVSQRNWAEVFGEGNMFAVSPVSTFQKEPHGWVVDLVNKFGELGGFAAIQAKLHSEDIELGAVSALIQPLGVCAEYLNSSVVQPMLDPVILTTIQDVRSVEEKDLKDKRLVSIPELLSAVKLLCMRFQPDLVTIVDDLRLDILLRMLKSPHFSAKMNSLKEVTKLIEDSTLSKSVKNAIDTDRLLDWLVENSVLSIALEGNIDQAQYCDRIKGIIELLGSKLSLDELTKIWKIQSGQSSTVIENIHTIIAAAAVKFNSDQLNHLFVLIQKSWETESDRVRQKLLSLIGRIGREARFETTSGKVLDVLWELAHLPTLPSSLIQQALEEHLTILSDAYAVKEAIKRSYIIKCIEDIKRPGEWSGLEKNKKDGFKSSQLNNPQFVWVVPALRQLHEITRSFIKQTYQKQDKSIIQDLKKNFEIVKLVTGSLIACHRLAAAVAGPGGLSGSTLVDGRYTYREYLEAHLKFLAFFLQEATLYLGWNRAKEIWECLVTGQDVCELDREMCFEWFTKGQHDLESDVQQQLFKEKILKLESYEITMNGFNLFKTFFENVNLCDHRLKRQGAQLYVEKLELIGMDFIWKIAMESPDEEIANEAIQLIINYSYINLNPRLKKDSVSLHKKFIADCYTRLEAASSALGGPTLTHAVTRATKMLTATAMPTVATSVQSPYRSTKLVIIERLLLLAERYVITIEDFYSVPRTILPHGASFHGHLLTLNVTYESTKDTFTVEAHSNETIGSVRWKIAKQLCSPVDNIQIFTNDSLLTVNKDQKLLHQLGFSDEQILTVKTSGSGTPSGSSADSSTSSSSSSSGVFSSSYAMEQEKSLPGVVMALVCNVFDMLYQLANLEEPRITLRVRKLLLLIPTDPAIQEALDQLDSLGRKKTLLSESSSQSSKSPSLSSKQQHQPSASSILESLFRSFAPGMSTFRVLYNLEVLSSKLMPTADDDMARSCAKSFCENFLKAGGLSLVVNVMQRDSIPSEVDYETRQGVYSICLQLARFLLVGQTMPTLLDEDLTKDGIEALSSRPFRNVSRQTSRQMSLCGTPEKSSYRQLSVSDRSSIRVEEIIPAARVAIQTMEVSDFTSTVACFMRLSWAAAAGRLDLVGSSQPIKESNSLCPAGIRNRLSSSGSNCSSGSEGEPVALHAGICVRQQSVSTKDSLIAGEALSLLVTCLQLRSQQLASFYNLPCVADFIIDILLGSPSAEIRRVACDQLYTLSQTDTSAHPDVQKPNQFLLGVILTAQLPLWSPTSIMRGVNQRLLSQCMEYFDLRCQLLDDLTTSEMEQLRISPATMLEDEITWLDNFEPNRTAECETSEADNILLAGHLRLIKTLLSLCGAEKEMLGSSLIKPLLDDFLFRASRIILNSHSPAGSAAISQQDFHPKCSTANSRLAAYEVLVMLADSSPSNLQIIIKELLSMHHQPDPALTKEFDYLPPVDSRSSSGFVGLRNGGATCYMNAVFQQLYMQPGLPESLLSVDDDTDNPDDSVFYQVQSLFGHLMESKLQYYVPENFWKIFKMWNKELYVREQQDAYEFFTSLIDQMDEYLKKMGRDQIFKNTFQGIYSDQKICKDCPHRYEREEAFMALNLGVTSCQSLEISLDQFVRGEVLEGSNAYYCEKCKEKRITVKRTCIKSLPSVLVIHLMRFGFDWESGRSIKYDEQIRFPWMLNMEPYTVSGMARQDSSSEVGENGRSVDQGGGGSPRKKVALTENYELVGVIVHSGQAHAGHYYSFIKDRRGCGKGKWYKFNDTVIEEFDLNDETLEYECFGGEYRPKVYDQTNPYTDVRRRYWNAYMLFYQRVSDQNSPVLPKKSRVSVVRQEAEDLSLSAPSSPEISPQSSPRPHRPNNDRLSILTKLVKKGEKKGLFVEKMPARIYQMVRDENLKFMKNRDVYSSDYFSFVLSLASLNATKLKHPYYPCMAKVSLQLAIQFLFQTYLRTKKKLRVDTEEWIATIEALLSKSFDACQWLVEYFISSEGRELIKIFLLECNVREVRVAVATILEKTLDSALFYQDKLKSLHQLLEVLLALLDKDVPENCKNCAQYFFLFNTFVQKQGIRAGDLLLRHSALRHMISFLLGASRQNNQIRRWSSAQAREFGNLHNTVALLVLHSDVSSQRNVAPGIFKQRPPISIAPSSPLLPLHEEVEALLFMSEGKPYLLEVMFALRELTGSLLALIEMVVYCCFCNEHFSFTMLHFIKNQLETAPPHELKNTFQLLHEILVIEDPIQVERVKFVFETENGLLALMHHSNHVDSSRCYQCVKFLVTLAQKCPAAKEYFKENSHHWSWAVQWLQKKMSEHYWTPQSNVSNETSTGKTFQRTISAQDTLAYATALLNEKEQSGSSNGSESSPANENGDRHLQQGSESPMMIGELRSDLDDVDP
Outline: as §1

USP25 = biological target: T3, USP25 (UniProt Q9UHP3)
T3 sequence (whole entry): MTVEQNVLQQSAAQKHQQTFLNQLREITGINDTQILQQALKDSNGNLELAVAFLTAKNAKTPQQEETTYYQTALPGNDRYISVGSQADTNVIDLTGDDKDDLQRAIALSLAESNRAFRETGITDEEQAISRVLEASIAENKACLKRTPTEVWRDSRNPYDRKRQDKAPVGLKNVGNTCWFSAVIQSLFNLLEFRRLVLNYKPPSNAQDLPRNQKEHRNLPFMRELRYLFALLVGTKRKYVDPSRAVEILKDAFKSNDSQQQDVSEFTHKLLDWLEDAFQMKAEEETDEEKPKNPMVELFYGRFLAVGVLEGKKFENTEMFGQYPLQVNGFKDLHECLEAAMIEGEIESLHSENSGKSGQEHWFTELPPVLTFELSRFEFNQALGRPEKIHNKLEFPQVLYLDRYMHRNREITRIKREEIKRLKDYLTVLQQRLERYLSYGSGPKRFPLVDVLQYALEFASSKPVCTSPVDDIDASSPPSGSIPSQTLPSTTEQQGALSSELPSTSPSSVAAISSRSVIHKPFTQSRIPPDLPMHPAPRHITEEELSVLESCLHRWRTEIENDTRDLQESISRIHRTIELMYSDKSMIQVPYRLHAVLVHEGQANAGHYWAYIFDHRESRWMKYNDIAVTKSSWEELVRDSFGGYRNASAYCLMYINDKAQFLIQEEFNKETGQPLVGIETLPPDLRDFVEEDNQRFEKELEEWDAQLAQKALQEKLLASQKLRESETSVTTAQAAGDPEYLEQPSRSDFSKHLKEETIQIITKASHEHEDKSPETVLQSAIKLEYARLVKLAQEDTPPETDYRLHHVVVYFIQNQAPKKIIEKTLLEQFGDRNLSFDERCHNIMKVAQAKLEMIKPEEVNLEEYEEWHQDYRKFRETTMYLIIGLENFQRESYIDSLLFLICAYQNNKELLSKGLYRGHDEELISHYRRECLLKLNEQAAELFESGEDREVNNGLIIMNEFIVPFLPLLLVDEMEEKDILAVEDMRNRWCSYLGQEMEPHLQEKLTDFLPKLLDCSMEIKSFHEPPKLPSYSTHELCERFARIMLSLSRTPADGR
Outline: as §1

USP28 = biological target: T4, USP28 (UniProt Q96RU2)
T4 sequence (whole entry): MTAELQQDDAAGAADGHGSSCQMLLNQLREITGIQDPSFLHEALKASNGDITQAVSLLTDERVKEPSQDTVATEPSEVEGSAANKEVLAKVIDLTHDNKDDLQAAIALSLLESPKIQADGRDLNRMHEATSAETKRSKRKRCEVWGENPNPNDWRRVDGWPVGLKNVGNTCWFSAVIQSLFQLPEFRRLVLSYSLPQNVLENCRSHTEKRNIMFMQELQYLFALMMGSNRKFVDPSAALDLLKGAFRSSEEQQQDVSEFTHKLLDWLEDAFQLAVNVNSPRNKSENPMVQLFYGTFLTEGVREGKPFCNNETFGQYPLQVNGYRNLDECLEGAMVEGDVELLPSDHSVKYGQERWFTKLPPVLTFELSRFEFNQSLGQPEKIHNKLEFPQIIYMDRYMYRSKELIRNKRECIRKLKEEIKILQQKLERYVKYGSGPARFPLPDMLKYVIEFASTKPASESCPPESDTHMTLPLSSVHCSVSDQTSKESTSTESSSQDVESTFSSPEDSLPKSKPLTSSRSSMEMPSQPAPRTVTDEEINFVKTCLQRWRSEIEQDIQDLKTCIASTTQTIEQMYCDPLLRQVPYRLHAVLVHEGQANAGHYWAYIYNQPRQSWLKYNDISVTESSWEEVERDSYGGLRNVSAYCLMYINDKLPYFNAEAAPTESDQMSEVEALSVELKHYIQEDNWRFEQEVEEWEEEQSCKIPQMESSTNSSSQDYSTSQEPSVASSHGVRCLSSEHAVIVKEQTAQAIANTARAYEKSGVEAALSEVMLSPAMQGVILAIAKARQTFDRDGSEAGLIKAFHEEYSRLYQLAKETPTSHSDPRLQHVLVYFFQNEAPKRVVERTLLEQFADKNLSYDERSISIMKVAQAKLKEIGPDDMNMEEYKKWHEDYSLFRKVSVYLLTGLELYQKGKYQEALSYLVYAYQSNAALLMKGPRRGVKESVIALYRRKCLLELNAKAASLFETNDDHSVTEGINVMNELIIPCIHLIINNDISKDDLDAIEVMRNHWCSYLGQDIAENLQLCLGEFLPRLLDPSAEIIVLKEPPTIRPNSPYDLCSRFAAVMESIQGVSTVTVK
Outline: as §1

Measured: log2 ratio of Biotin-Ahx-Ub-VS probe labelling

CNC(=O)Cn1cc(NC(=O)CCl)cn1
inactive: USP19 -0.0937 | USP22 -0.0499 | USP24 -0.146 | USP25 -0.172 | USP28 -0.486
